# Assays:
# Experiment in all cases: PBM binding z-score (relative to random genomic background probes); higher = stronger binding; sequences stand for … in GC…GCGATTGACAGCGTAGAATGAAGG
# [1] = test system: RARb homodimer (NR concentration 270 nM)
# Outline: (§1)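 Regression normalization was applied to scanned fluorescence from custom Agilent 4×180K protein-binding microarrays. Before scanning, arrays were incubated 1 h with ligand-free nuclear receptor dimers, and binding was detected with antibodies against each partner (one per run). Binding z-scores use the random background probes as reference.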
# [2] = test system: RARg:RXRa (NR concentration 270 nM, RXRa partner concentration 90 nM)
# Outline: as §1
# [3] = test system: RARg homodimer (NR concentration 270 nM)
# Outline: as §1
# [4] = test system: RXRa DBDmut IVT, anti-RXR (DBD mutation: RXRa K156A/R161A, NR concentration 90 nM)
# Outline: as §1
# [5] = test system: RXRa homodimer (NR concentration 180 nM)
# Outline: as §1
# [6] = test system: THRa:RXRa (NR concentration 90 nM, RXRa partner concentration 90 nM)
# Outline: as §1
# [7] = test system: THRa homodimer (NR concentration 90 nM)
# Outline: as §1
# [8] = test system: VDR:RXRa (NR concentration 270 nM, RXRa partner concentration 90 nM)
# Outline: as §1
# [9] = test system: VDR homodimer (NR concentration 270 nM)
# Outline: as §1
Sequence,PBM binding z-score [1],PBM binding z-score [2],PBM binding z-score [3],PBM binding z-score [4],PBM binding z-score [5],PBM binding z-score [6],PBM binding z-score [7],PBM binding z-score [8],PBM binding z-score [9]
TGAATGAGGTTTTAAGATCAGGGAACGTTGCAAA,-0.344,-0.157,-0.0698,-0.731,-0.145,0.308,-0.308,-0.241,-0.172
TCAAATAGGTAAATGCTAGGTGAAAGTCCGATCT,0.514,0.401,0.304,1.84,1.06,1.38,0.625,0.866,0.251
CAAACTAGGTCAGAACAGGACAGTGAAGGATGAT,2.11,2.51,3.33,0.474,1.28,3.7,0.447,0.899,0.417
TCGAGTAGGTTAGTCTGGGCATTCAGCCAACATA,-0.367,-0.389,-0.417,-0.133,-0.273,0.0539,-0.454,-0.0618,-0.466
CCTACTGGGCCACGACAGGTCATTGATTCAGTGA,2.31,1.95,1.52,-0.438,1.56,2.74,0.324,1.32,0.706
TTACCAAGGGGAGCTGAGGTCGTTGATCCAACTC,0.704,0.0282,-0.439,0.656,0.726,3.71,1.49,2.08,1.86
CCTACTGGGCCAAAAAGGTCATTGAGGCCGATAA,4.37,4.72,4.17,0.821,4.63,3.4,0.793,6.03,3.39
TTACCAAGGTGAAGGTCGTTGCTCCCTCTGTAGA,2.04,1.25,1.15,0.573,1.59,2.37,1.06,1.36,1.43
TCATATAGGTAAACAGGTGAGAGTCCGTAAGTTA,0.672,0.456,0.431,1.08,0.983,0.521,0.361,1.01,0.486
ATCTCTAGGTAAGACTCAGTTCAGTGGAGAACGC,0.868,0.285,0.403,0.304,0.0842,0.884,0.583,0.529,1.57
TTATATAGGTAAACAGGTGAAAGTCCGTAAGTTA,0.827,0.632,0.572,0.156,0.949,0.802,0.282,0.869,0.242
CCTGCTAGGTCAATGTTCAGCTAAAGCAGCTCGC,2.69,3.48,4.07,1.93,1.91,2.34,0.628,1.05,0.0912
TGAATGAGGTTATAAGATAAGGGAACGTTGCAAA,0.00548,1.36,1.01,0.619,1.79,1.68,0.04,0.811,0.0331
TTACCAAGGTGAGCTGAGCTCGTTGATCCAACTC,-0.157,-0.164,-0.277,-0.78,0.0974,1,-0.222,-0.427,-0.959
GCTAGCAGGCCATTTGGGACACTCAATGACGGGC,-0.366,-0.267,0.308,-0.237,-0.122,0.63,-0.00643,-0.447,-0.65
ATATGTAGGTTATAGGGTCATTCAGTTTGCGCAT,3.76,4.28,3.26,2.26,4.98,3.83,3.31,5.98,4.34
TTACCAAGGTGAAGGTCGGTGATCCCTCTGTAGA,1.61,1.3,0.916,-0.375,1.5,2.21,0.976,0.428,0.13
ACTAGTTGGTCAGCTGAGGTCACATACAATTCGG,4.32,3.83,3.84,1.5,3.53,4.98,4.72,4.21,3.28
TCTTGTAGATCAAGCAGGTTAATAAAGCCTGAGT,-0.223,-0.313,-0.28,0.435,0.2,0.0183,-0.531,0.675,0.0475
CGTCAAAGTTCAATGTAACGTAACAGAAAGCAGC,3.56,4.82,5.45,4.69,3.78,1.64,-0.0537,3.74,3.96
ACTAGCAGGCCTAGTTTGGGTCACTCAAACAAAG,1.42,0.276,0.565,-0.626,0.395,1.91,0.883,-0.0369,0.0469
TAGCCTGGGTCATGGGCCAGTATACCACGCGAAC,2.24,3.99,3.38,-1.06,3.73,2.39,-0.0617,1.82,-0.187
CCGACTGGAGCAGAAAGGTTACCATACCATCCGG,2.03,1.32,0.946,-0.179,1.8,0.977,-0.2,0.564,0.282
TAGCCTAGGTCATTCAGGGGCCAGTCTAGAAAGC,3.1,5.97,4.33,1.66,2.98,3.27,0.478,2.76,1.43

Sequence,PBM binding z-score [1],PBM binding z-score [2],PBM binding z-score [3],PBM binding z-score [4],PBM binding z-score [5],PBM binding z-score [6],PBM binding z-score [7],PBM binding z-score [8],PBM binding z-score [9]
GCTAGTTGGTCAGTAAAAGCTCACACACCGGTCG,0.375,-0.0691,0.0188,0.421,-0.0351,-0.374,-0.166,-0.481,-0.217
AGTACGAGGGCACGCTGAGTTGATAGCAGAGTAG,1.41,2.07,2.38,2.3,1.2,1.92,0.295,2.29,2.17
CCTTACGGGGCAAGGTTATAGCACGGGTGGTACG,0.994,1.01,1.11,-1.2,1.08,0.828,-0.345,0.0431,0.2
TAGCCTAGGTCCTGCGGGCCAGTATAGTGTCGGC,-0.744,-0.626,-0.818,-1.46,-0.822,-1.56,-0.966,-1.05,-0.992
TAGCCTAGGTCATGTGCCAGTATACCACGCGAAC,2.84,3.83,4.32,1.26,3.14,2.91,1.55,2.35,0.739
CCGACTGGGGCATAAGGTTCCCATAAGCCAGCCC,-0.217,-0.0298,-0.0621,-0.59,-0.271,-0.0053,-0.165,-0.0761,-0.209
TAGCCTTGGTCATGGGCCAGTATACCACGCGAAC,0.441,0.368,0.681,-1.32,0.297,-0.147,-0.424,-0.347,-0.715
CAAAGTAGGTCACAGAGGTCAAAGTCCGTGCGTA,5.68,7.42,8.01,3.36,8.08,4.51,2.42,7.99,6.6
CCTACTGGGCTAAAAAGGTCATTGATGCCGATAA,4.14,4.08,3.54,0.543,4.39,3.01,0.22,4.33,2.22
TCATATGGGTAATACAGGTGAAAGTCGGCATCTA,0.197,0.414,0.489,0.75,0.794,0.846,-0.109,0.677,-0.42
GCTTGTAGATTAAGGTTAAGAAAGACTAAGCTAA,0.241,0.49,0.267,0.113,0.645,2.08,0.778,0.125,-0.232
TCGAGTAGGTTAGGGGCCTTCAGAATGGCGTCGA,-0.137,-0.483,-0.763,-0.0601,-0.143,-0.36,-0.629,-0.482,-0.468
CCTACTGGGCCAAAGGTCATTCATTCCAATGCTC,4.47,5.99,4.7,1.65,6.93,3.3,1.06,4.67,3.3
TCATATAGGTAATACAGGTGAAGGTCGGCATCTA,2,1.13,0.974,1.69,1.46,1.31,0.829,1.62,0.817
TCTTGTAAATCAATAGAGGTTAAGAAAGTGCGCT,1.42,0.907,0.577,1.23,1.46,1.56,0.0458,1.98,0.639
CCGACTGGGGCAATGGTTACCATACTCAGTACGA,-0.241,-0.0332,0.28,-0.545,0.082,-0.548,-0.465,-0.604,-0.489
CTCGCAAGGTCGGTTGAGGTGAGTATACGGATAA,1.72,1.27,1.25,0.828,1.01,4.74,1.75,1.21,0.439
CCCTACGGGTCACTGACAGGTTATAGCATTTGGA,3.42,5.77,4.37,0.859,4.97,2.93,0.405,3.56,1.07
AGAACGAGGGCAAGCTGAGTTGATAGCAGAGTAG,1.06,1.53,1.97,2.1,0.964,1.35,-0.471,1.37,1.36
AAAATGAGGTTATTAAGATCAGGGAATTGCGGTC,0.725,1.16,0.933,2.27,1.78,2.28,0.636,2.47,1.19
ATCGAAAGGTGGAAGGTGAGTATACCCACCCGAA,0.363,0.767,0.717,-1.21,1.12,0.406,-0.497,0.0525,0.146
TTACCAAGGTGAGCTGAGGTGGTTGATCCAACTC,-0.15,0.00376,-0.00239,-0.813,0.0948,2.98,-0.0561,-0.288,-0.641
TCTGCTAGGTAAACGATGGTCAGCTAATCTGCTA,-0.48,-0.193,-0.441,-0.148,0.132,-0.11,-1.01,-0.409,-0.963
AGAACGAGGGCACGCTGAGTTGGTAGCAGAGTAG,1.01,1.69,2.37,1.55,1.19,1.56,-0.105,1.34,0.953
